Hits are enriched below; roughly 10% of the tested compounds scored in any of these assays.
GLS inh – glutaminase GLS (human) inhibition. O94925. GLS enzymatic activity, qHTS titration. Potency, µM (highest dose often 45.5 µM), inactives show at the highest dose activity change, negative = inhibition, hits mostly inhibitors. 410,000 tested, 0.21% active. AID 624170; also: % is scaled to controls: 0 for no effect and ±100 for the full control effect
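Coupled fluorescence readout: glutamate oxidase/HRP/Amplex Red detect glutamate formed by hKGA from L-glutamine (1 mM solution added). Buffer 45 mM KH2PO4 pH 8.2, 0.02% Tween-20; reads at t0 and 30 min RT.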
HP1b chromo inh – blocks HP1-beta chromodomain binding to methylated histone tails; P83916; AlphaScreen HP1-beta / biotin-H3K9me3 peptide binding; Potency, µM (titrated, usually from 114 µM), for inactives: at the top dose activity change, negative = inhibition, usual class: inhibitors; 390,000 tested, 0.56% active; AID 540317; also: nearly all actives have a fitted effect of over 70% in size
Target sequence (P83916 whole entry, looked up): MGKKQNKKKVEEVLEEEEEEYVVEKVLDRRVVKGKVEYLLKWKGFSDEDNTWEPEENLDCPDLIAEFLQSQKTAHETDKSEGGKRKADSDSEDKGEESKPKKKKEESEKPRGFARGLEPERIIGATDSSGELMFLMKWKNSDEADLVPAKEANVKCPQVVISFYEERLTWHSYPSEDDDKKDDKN
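AlphaScreen: HP1-beta (50 nM) preformed 30 min with biotin-H3(1-18)K9me3 peptide (50 nM) in PBS pH 7.4, 0.01% Tween-20. Compound added for 30 min at RT, then streptavidin donor/nickel chelate acceptor beads (10 ug/mL) for 30 min.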
BAZ2B block – inhibitors of human BAZ2B bromodomain; Q9UIF8; AlphaScreen BAZ2B-H3K14Ac peptide displacement; Potency, µM (titrated, usually from 114 µM), without a hit: at the top dose activity change, negative = inhibition, usual class: inhibitors; 360,000 tested, 4.4% active; AID 504333; also: % is scaled to controls: 0 for no effect and ±100 for the full control effect; nearly all actives have a fitted effect of over 60% in size
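AlphaScreen displacement: compounds (up to 110uM) incubated 30 min at room temperature with a preformed 50 nM BAZ2B/50 nM biotinylated H3K14Ac peptide complex in PBS pH 7.4 with Tween-20. Donor and acceptor beads at 10 ug/mL final added, 20 min light-protected before reading.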
JMJD2A Tudor inh – inhibitors of human JMJD2A Tudor domain; AlphaScreen JMJD2A-Tudor / H3K4me3 peptide binding; Potency, µM (doses to about 114 µM), for the others: at the top dose activity change, negative = inhibition, hits mostly inhibitors; 390,000 tested, 4.4% active; AID 504339; also: % is scaled to controls: 0 for no effect and ±100 for the full control effect; nearly all actives have a fitted effect of over 50% in size
G9a inh – blocks human histone lysine methyltransferase G9a; Q96KQ7; G9a H3K9 monomethylation, AlphaScreen, 2 h; Potency, µM (highest dose often 102 µM), for inactives: at the highest dose activity, negative = inhibition, usual class: inhibitors; 350,000 tested, 8.8% active; also: % is scaled to controls: 0 for no effect and ±100 for the full control effect; nearly all actives have a fitted effect of over 75% in size
Target sequence (Q96KQ7 913-1193 limits assumed): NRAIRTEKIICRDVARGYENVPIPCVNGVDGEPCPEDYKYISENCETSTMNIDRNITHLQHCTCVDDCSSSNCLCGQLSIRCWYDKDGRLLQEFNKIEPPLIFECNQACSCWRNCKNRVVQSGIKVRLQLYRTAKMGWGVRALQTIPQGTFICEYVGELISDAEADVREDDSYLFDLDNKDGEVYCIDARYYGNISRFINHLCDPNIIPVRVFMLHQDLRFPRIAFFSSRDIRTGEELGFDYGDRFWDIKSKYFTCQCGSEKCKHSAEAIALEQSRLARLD
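AlphaScreen detection with an anti-monomethyl H3K9 antibody quantified product after a 2 h room-temperature reaction containing 500 nM biotinylated H3K9 peptide, 20 µM SAM and 20 nM enzyme, which had been preincubated 15 min with compound.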
* hit, by the source's call; [ ] = another dose, or the depositor's remark. Calls follow the shape of the dose curve; as a rule, active = well fitted curve in the direction sought with a large enough effect; inconclusive = small, poorly fitted or top-dose-only effect, or another doubt; inactive = no such curve, though single readings can be large; an effect the other way counts as inactive or inconclusive. Potency is read from the fitted curve at half-maximal effect.

For CC1CCc2cc(F)cc3c(=O)c(C(=O)O)cn1c23 (centres undefined) the results were GLS inh -3.3%, HP1b chromo inh -1.7%, BAZ2B block 56.2µM*, JMJD2A Tudor inh inconclusive and G9a inh 8.91µM*.
`CS(=O)(=O)c1ccc(C2=C(CNC(=O)c3ccc([N+](=O)[O-])cc3)[C@H]3CC[C@@H](C2)N3CCOc2ccccc2)cc1` gave GLS inh -1.3%.
Screening Cc1c(C(c2ccc(F)cc2)c2c(O)c3ccccc3oc2=O)c(=O)n(-c2ccccc2)n1C (centres undefined) returned GLS inh -1.1%, HP1b chromo inh 21.4%, BAZ2B block -20.8%, JMJD2A Tudor inh -13.0% and G9a inh -21.8%[59 µM].
Screening COc1ccc(CN2C(=O)NC(=O)/C(=C/c3ccc([N+](=O)[O-])o3)C2=O)cc1 returned BAZ2B block 14.1µM* and G9a inh 7.08µM*.
Nc1ccc2nc3c(c(Cl)c2c1)CCCC3 was read as GLS inh inconclusive, HP1b chromo inh 0.5%, BAZ2B block -29.4%, JMJD2A Tudor inh -7.6% and G9a inh inconclusive.
`CN(C)S(=O)(=O)c1ccc(C(=O)NNc2nc(-c3ccccc3)c3cc(Br)ccc3n2)cc1` gave GLS inh 3.5%, HP1b chromo inh 10.6%, BAZ2B block inconclusive, JMJD2A Tudor inh -30.8% and G9a inh -13.4%[59 µM].
Screening Oc1ccc(C[C@H]2NCCc3cc(O)c(O)cc32)cc1O returned GLS inh 3.2%, HP1b chromo inh 79.4µM*, BAZ2B block -19.3%, JMJD2A Tudor inh 39.8µM* and G9a inh inconclusive.
C=CCN1C(=O)/C(=C/c2ccc3c(c2)CCCN3CCC)C(=O)NC1=S was read as GLS inh 1.5%, HP1b chromo inh inconclusive, BAZ2B block 44.7µM*, JMJD2A Tudor inh 56.2µM* and G9a inh 14.1µM*.
For Cn1c(O)c(C=Nc2ccccc2)c(=O)n(C)c1=O the results were GLS inh -3.8%, HP1b chromo inh 3.6%, BAZ2B block 7.7%, JMJD2A Tudor inh -7.5% and G9a inh 2.4%.
`Cc1ccc(CN2C(=O)CN=C(c3ccccc3)c3ccccc32)cc1` gave GLS inh 3.1%, HP1b chromo inh 17.6%, BAZ2B block -26.3%, JMJD2A Tudor inh -20.7% and G9a inh -35.7%[59 µM].
COc1cccc(CN2CCc3nc(N4CCN(c5ncccn5)CC4)ncc3C2)c1 was read as GLS inh 1.3%, HP1b chromo inh -6.7%, BAZ2B block 39.8µM*, JMJD2A Tudor inh 63.1µM* and G9a inh -1.4%[12.7 µM].
COc1ccc(OCC(=O)N2CCN(CC3CC4C=CC3C4)CC2)cc1 (centres undefined) was read as GLS inh 8.3%, HP1b chromo inh inconclusive, BAZ2B block 50.1µM*, JMJD2A Tudor inh 5.62µM* and G9a inh 17.8µM*.
For CC[n+]1c(SC)ccc2cc(OC)ccc21 the results were GLS inh -6.2%, HP1b chromo inh 29.9%, BAZ2B block 5.5%, JMJD2A Tudor inh -8.3% and G9a inh -17.2%[59 µM].
`CCCN(CCC)[C@H]1CCc2c(F)ccc(O)c2C1` gave G9a inh 50.1µM*.
`CCOC(=O)C(O)(c1ccc(N(C)C(=O)c2ccc(Cl)c(Cl)c2)cc1)C(F)(F)F` (centres undefined) gave GLS inh 5.4%, HP1b chromo inh 48.0%, BAZ2B block 4.7%, JMJD2A Tudor inh -4.1% and G9a inh -4.8%[59 µM].
`C/C(CC(c1ccccc1)c1c(O)c2ccccc2oc1=O)=N\Nc1ccc([N+](=O)[O-])cc1[N+](=O)[O-]` (centres undefined) gave GLS inh 19.1%, HP1b chromo inh inconclusive, BAZ2B block 35.5µM*, JMJD2A Tudor inh 35.5µM* and G9a inh 14.1µM*.
For O=C(Oc1c(Cl)cc(Cl)c2ccccc12)N1CCCCC1 the results were GLS inh 1.4%, HP1b chromo inh 96.1%, BAZ2B block 45.5%, JMJD2A Tudor inh 23.0% and G9a inh -6.2%[12.7 µM].
CCCC(C)(COC(N)=O)COC(N)=O was read as GLS inh -19.7% and G9a inh 34.4%[59 µM].
For COc1ccc(CCNc2nccn(-c3ccc(C)c(C)c3)c2=O)cc1OC the results were GLS inh 5.0%, HP1b chromo inh inconclusive, BAZ2B block 44.7µM*, JMJD2A Tudor inh -24.7% and G9a inh inconclusive.

Source: PubChem (National Center for Advancing Translational Sciences (NCATS))
